High-throughput results: PubChem, National Center for Advancing Translational Sciences (NCATS)
SW480 rereplic – induces DNA re-replication in SW480 colon adenocarcinoma cells; SW480 DNA re-replication, Hoechst DNA content imaging, 48 h; Potency, µM (series often up to 46.1 µM), for inactives: at the top dose re-replication activation, hits mostly activators; actives 1.8% (n = 340,000); note: % of control where 0% means no effect; nearly all actives have a fitted effect of over 55% in size
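First, 250 cells per well were seeded. Next, compound or vehicle (23 nL) was pinned in, plates sat 48 hr at 37 C. Finally Hoechst was added for 40 min before fluorescence scanning.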
MCF10A rereplic – inducers of DNA re-replication in MCF 10A breast cells | MCF 10A DNA re-replication, Hoechst nuclear intensity, 48 h | Potency, µM (titrated, usually from 46.1 µM), inactives show top-dose activity, positive = re-replication, actives largely listed as activators | actives 2.9% (n = 350,000); note: % of control where 0% means no effect; nearly all actives have a fitted effect of over 50% in size
VP16 counter – counter-screen for ROR gamma inhibitors: Gal4-VP16 reporter. Drosophila S2 Gal4-VP16 UAS-luciferase, luminescence, 20 h. Potency, µM (doses to about 53.6 µM), for the others: at the top dose activity, negative = inhibition, actives largely listed as inhibitors. actives 3.5% (n = 310,000);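 note: Gal4-VP16 expression switched on by copper sulfate through the metallothionein promoter; % is set by controls: 0 for no effect and ±100 for the full control effect; nearly all actives have a fitted effect of over 50% in size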
ELG1 repair inh – inhibitors of ELG1-dependent DNA repair in HEK293T cells | HEK293T ELG1-luciferase reporter, luminescence, 16 h; DNA damage induced by 5-fluorouridine | Potency, µM (titrated, usually from 46.1 µM), for the others: top-dose activity change, negative = inhibition, most hits filed as inhibitors | actives 2.3% (n = 330,000); note: % is set by controls: 0 for no effect and ±100 for the full control effect; nearly all actives have a fitted effect of over 55% in size
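Step one: seed 2,000 cells per well. Step two: pin-transfer compound or DMSO alongside 5-fluorouridine. Step three: incubate 16 hr, 37 °C, 5% CO2. Step four: add ONE-Glo, wait 30 min, read luminescence.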
RORg inh – inhibitors of mouse ROR gamma transcriptional activity; Drosophila S2 Gal4-RORgamma UAS-luciferase reporter, 20 h; Potency, µM (doses to about 53.6 µM), without a hit: top-dose activity change, negative = inhibition, hits mostly inhibitors; actives 5.4% (n = 310,000); AID 2551; note: % is set by controls: 0 for no effect and ±100 for the full control effect; nearly all actives have a fitted effect of over 60% in size
Target sequence (P51450 whole entry, looked up, the tested form may be a part): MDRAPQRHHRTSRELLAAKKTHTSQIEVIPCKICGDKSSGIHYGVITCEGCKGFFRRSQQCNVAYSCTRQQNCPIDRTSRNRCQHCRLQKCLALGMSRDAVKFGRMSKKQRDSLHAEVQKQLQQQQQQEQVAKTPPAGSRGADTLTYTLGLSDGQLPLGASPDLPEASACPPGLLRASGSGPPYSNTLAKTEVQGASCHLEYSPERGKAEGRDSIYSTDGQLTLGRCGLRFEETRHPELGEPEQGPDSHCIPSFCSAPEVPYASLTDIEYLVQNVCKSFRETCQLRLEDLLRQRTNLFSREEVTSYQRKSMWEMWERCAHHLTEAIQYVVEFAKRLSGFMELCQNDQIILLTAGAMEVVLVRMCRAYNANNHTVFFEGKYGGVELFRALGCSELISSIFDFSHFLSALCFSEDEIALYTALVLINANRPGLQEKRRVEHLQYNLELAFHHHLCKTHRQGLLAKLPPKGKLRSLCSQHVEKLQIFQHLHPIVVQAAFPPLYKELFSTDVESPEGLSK
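Luciferase reporter read in Schneider cells carrying Gal4-RORγ (mouse) and UAS-Photinus luciferase; cells given compound 1 h before 700 uM copper sulfate induction, then incubated 20 h at ambient temperature.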
The depositor's hits bear a star; ? = inconclusive; / = not tested or not shown; ! = a repeat was not active; [ ] = remark or other dose. Most compounds without a hit are left out; they make up all but 10% or so of the library. Calls come from the whole dose curve; as a rule, active = well fitted curve in the direction sought with a large enough effect; inconclusive = small, poorly fitted or top-dose-only effect, or another doubt; inactive = no such curve, though single readings can be large; an effect the other way counts as inactive or inconclusive. Potency is the fitted concentration of half-maximal effect.

SMILES | SW480 rereplic | MCF10A rereplic | VP16 counter | ELG1 repair inh | RORg inh
CN(C)C(CNC(=O)C1CCN(C(=O)/C=C/c2ccccc2)CC1)c1ccccc1 (stereo unspecified) | ? | 16% | -18% | ? | 29%
Nc1c(C(=O)c2ccc(Cl)cc2)sc2nsc(SCCN3CCOCC3)c12 | ? | ? | 3% | 0% | 35%
CC1CCC/C(=C\c2ccc(O)cc2)C1=O (stereo unspecified) | ? | -4% | / | / | /
CC(NC(=S)Nc1ccc(F)cc1)c1ccccc1 (stereo unspecified) | -6%[9.22 µM] | -3% | 7.9µM* | -19% | 7.1µM*
CCN(CC)CCNC(=O)CNC(=O)c1nn(-c2ccc(OC)cc2OC)c(=O)c2ccccc12 | 0% | 3% | -2% | 29% | -8%
CCOC(=O)c1c(-c2ccc(C)o2)csc1NC(=S)NC(=O)c1ccccc1Br | ? | ? | 10µM* | ? | 7.9µM*
Cc1ccnc(S(=O)(=O)Cc2ccc([N+](=O)[O-])cc2)n1 | ? | -4% | -14% | -2% | -32%
CC(=O)N/N=C/c1ccc([N+](=O)[O-])o1 | 10% | ? | 3.5µM* | / | ?
CC1CC(=S)Nc2ccccc2S1 (stereo unspecified) | 0% | -1% | 4µM* | ? | ?
Cc1ccc(S(=O)(=O)NC(=O)Nc2ccc(N(C)C)cc2)cc1 | 7.3µM* | 19% | -11% | ? | -31%
CN1CCN(C(=S)NC(=O)c2ccc(-c3ccccc3)cc2)CC1 | ? | 0% | 0.56µM* | -5% | 0.089µM*
CC(C)OCCCn1c(=S)[nH]c2ncccc2c1=O | -5% | 1% | ? | 0% | 8.9µM*
CCOC(=O)C(=CNc1ccc(C(F)(F)F)cc1)C(=O)OCC | -9% | 6% | -3% | -16% | 19%
O=C(O)c1cccc(NC(=S)N/N=C/c2ccccn2)c1 | -1% | -4% | ? | ? | 4.5µM*
Cc1ccc(C2=NN(C3=NN=C(N)Cc4ncnn43)C(O)(C(F)(F)F)C2)cc1 (stereo unspecified) | ? | -2% | ? | -2% | 8.9µM*
COc1ccc(-n2cnc3ccccc32)cc1 | -4% | -2% | ? | 8.2µM* | -32%
COc1ccnc(CSC(N)=Nc2ccc(F)cc2)c1 | ? | 12% | ? | ? | 10µM*
NS(=O)(=O)c1ccc(NC(=O)c2cc(-c3cccs3)nc3ccccc23)cc1 | ? | ? | ? | -10% | ?
CC1(C)C2CC=C(/C=N/NC(=S)Nc3cccnc3)C1C2 (stereo unspecified) | -23% | -8% | 1.3µM* | 3% | 0.5µM*
CC1Cc2cc(/C(O)=C3/C(=O)C(=O)N(CCCn4ccnc4)C3c3ccc(Br)cc3)ccc2O1 (stereo unspecified) | -4% | -6% | -3% | 12% | 6%
CC1=NN(C(=O)c2ccc(Cn3cc([N+](=O)[O-])cn3)cc2)C(O)(C(F)(F)F)C1 (stereo unspecified) | -12% | 0% | 13µM* | -19% | 10µM*
CC1=Nc2ccc(C)cc2/C1=C/c1c(N)n2oc(C)cc2nc1=O | 2% | 18µM* | -1% | -10% | -24%
CCOC(=O)c1c(-c2ccc(C)o2)csc1NC(=S)NC(=O)c1cccs1 | -22% | 24% | 2.5µM* | 16µM* | 1.4µM*
CC(C)(C)C(=O)NC(=S)NCc1ccccc1 | -90% | -35% | ? | 1% | 7.1µM*
O=C(NCCN1CCCC1)C1CCC(=O)N(CCCN2CCOCC2)C1 (stereo unspecified) | -3% | -3% | -6% | 0% | -6%
SMILES | SW480 rereplic | MCF10A rereplic | VP16 counter | ELG1 repair inh | RORg inh
Oc1ccccc1-c1cc(-c2ccccc2Cl)[nH]n1 | -2% | ? | ? | / | 4.5µM*
CCOc1cc(C#N)c(NC(=O)c2ccco2)cc1OCC | 9.2µM* | ? | 5% | ? | 11%
O=C(Nc1cccc(S(=O)(=O)N2CCOCC2)c1)c1ccc(Cl)nc1 | -2% | 24% | / | ? | /
Cc1cc(C)c(C)c(S(=O)(=O)N2CCC(C(=O)NC3=NCCS3)CC2)c1C | -6% | 14% | / | -2% | /
CCN(CC)c1ccc(NC(=O)COC(=O)/C=C/c2nc3ccccc3s2)cc1 | -2% | 4% | -2% | 0% | -24%
COc1ccc(N2CCN(C(=O)c3cc4c(=O)n(Cc5ccccc5)ccc4nc3C)CC2)cc1 | 3% | 22% | 0% | ? | 44%
CCN(Cc1ccccc1)C(=O)c1cc(-c2ccc(OC)c(OC)c2)nc2ccccc12 | -1% | ? | 0% | 4% | 0%
COC(=O)c1ccc(C(/C=C/[C@@H](C)C(=O)NCc2ccc(OC)c(O)c2)NC(=O)OCc2ccccc2)cc1 (stereo partly specified) | / | / | 5% | / | 45%
CCOC(=O)N/N=C/c1cn(Cc2ccc(Cl)cc2)c2ccccc12 | 3% | 5% | ? | 28% | -44%
CCOc1ccc(S(=O)(=O)NCc2cccs2)cc1C(C)C | -2% | ? | / | -1% | /
CNC(=S)N/N=C/c1ccc(OCC(=O)Nc2c(C)cc(C)cc2C)c(OC)c1 | 4% | ? | 13µM* | 3% | 14µM*
Cc1cc(F)ccc1S(=O)(=O)N1CCCOC1CNC(=O)C(=O)NCC(C)C (stereo unspecified) | 1% | 1% | -5% | -2% | 1%
CCOC(=O)C1=C(C)NC(=S)NC1/C=C/c1ccccc1 (stereo unspecified) | 0% | ? | 2µM* | ? | 1.8µM*
COC(=O)c1sc2nc3c(c(-c4cccs4)c2c1N)CCCC3 | 18µM* | 9.2µM* | -1% | -11% | 16%
O=C(Nc1ccc2oc(-c3cccnc3)nc2c1)c1ccc2c(c1)OCCO2 | 7% | 8% | 1% | ? | 7%
CCNC(=O)C(=O)NCC1CCCN1S(=O)(=O)c1cccs1 (stereo unspecified) | 1% | 1% | / | 6% | /
CSCCCNC(=S)Nc1ccc(N2CCOCC2)cc1 | 4% | 15% | 4%[10 µM] | -2% | -42%
CCc1cc(=O)oc2c(CNCc3ccc(OC)cc3OC)c(O)c(Cl)cc12 | ? | ? | -6% | 3% | 1%
Cn1c(=O)c2c(nc(SCC(=O)NC3CCCC3)n2C)n(C)c1=O | -1% | -1% | -4% | 8% | -8%
CCN(CC)S(=O)(=O)c1ccc2[nH]c(=O)cc(C(=O)Nc3ccc(C)c(S(=O)(=O)N(CC)CC)c3)c2c1 | 2% | 13% | ? | 18µM* | -5%
O=[N+]([O-])c1ccc(C[n+]2cccc3ccc4cccnc4c32)cc1 | 12% | ? | ? | 7.3µM* | -44%
S=c1nc[nH]c2c1sc1nc(-c3ccccc3)c3c(c12)CCCC3 | 1% | ? | 10µM* | -2% | 16µM*
OC1(C#CCN2CCCC2)CCCCC1 | -3% | 10% | 0% | -14% | -17%
